The source made the active and inactive calls.
Key:
[1] = compounds binding Alexa647 anti-His antibody – biochemical, small-molecule microarray, 635 nm fluorescence, artefact control for SMM control protein annotation, primary screen (AID 1128); conditions: higher = more signal;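 also: score merges feature fluorescence with signal-to-noise for each printed compound spot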
[2] = test system: Human papillomavirus type 1a E7 protein (residues 1-88); assay: HPV1a E7 small-molecule binders, primary screen, biochemical, small-molecule microarray, residues 1-88, 635 nm (AID 1129); conditions: small-molecule microarray binding, fluorescence 635 nm; higher = more signal
[3] = target: Focal adhesion kinase 1 (Homo sapiens) (UniProt Q05397); assay: PTK2 protein binding on printed compound slides – biochemical, small-molecule microarray, 635/667 nm fluorescence, BSA, DTT, primary screen (AID 1130); conditions: 635 nm fluorescence, higher = more signal;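 also: composite of spot emission at 667 nm and signal to noise over triplicate slides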
Focal adhesion kinase 1 (Homo sapiens), sequence (Q05397 whole entry, looked up): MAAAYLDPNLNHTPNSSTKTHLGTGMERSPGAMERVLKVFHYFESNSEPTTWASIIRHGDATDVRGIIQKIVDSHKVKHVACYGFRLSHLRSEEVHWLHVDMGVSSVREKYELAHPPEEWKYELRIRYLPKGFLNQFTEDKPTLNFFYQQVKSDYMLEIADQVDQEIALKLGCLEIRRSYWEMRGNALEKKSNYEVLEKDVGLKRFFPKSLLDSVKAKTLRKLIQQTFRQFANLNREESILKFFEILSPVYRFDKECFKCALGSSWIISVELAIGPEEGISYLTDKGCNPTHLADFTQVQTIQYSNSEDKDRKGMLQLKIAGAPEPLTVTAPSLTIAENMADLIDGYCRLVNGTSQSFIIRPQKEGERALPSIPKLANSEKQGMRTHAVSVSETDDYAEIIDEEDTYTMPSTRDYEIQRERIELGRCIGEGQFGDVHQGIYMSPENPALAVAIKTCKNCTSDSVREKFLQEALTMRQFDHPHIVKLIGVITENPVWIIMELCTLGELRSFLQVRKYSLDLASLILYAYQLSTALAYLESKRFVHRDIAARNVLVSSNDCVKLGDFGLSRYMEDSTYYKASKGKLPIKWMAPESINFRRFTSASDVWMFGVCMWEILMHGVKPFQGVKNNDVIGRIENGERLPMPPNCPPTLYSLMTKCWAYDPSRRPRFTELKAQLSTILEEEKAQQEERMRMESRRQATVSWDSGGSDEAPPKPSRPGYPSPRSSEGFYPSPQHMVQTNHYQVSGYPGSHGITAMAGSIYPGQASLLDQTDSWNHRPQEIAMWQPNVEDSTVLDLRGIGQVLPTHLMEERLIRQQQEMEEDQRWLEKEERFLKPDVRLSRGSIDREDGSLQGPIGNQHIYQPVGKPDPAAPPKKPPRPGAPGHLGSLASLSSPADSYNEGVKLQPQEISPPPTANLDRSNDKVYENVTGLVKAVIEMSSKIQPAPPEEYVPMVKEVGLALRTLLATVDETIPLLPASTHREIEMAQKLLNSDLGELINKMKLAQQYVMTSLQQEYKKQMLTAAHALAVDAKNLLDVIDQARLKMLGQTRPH

[4] = test system: Fibrinogen (Alexa647-labelled); assay: Alexa647-fibrinogen binding to printed small molecules – biochemical, small-molecule microarray, 635/667 nm fluorescence, artefact control for SMM control-protein annotation, profiling panel (AID 1131); conditions: fibrinogen-A647 binding fluorescence, higher = more signal;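 also: z-score merges 667 nm fluorescence with per-spot signal-to-noise over triplicate slides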
[5] = target: Follistatin (Homo sapiens) (UniProt P19883); assay: FST protein binding to printed compounds – biochemical, small-molecule microarray, 635/667 nm fluorescence, primary screen (AID 1132); conditions: 635 nm fluorescence, higher = more signal
Follistatin (Homo sapiens), sequence (P19883 whole entry, looked up): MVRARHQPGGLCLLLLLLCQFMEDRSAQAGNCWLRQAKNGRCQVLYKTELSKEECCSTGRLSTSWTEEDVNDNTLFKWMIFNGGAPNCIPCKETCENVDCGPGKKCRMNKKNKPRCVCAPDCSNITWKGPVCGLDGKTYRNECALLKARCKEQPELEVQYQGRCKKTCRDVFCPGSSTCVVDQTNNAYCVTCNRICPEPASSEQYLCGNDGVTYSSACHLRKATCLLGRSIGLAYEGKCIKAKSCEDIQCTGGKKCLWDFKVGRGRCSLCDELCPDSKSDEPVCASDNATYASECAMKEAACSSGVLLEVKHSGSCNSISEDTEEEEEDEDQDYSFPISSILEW

[6] = target: Fibroblast growth factor 2 (Homo sapiens) (UniProt P09038); assay: basic fibroblast growth factor binding to printed compounds – biochemical, small-molecule microarray, 635/667 nm fluorescence, primary screen (AID 1133); conditions: FGF2, fluorescence 635/667, higher = more signal
Fibroblast growth factor 2 (Homo sapiens), sequence (P09038 whole entry, looked up): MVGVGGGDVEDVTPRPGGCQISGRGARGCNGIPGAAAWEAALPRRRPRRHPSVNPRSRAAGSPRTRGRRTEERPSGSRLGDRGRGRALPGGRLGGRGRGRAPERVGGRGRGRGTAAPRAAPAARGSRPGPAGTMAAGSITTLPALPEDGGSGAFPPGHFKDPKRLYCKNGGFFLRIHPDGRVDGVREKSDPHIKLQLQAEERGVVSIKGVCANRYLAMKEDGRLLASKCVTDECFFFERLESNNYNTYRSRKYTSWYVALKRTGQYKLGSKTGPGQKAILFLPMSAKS

[7] = JC-1 mitochondrial potential readout, lung cancer cells – cell-based, A549, JC-1 fluorescence, basal, 24 h, 100 nL, profiling panel (AID 1138); conditions: higher = more signal;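 also: A549 lung adenocarcinoma cells under basal conditions with no added stimulus; test concentration not given here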
Lefty1 = Lefty1 protein binding to printed compounds – biochemical, small-molecule microarray, 635/667 nm fluorescence, primary screen (AID 1139); conditions: fluorescence 635/667, higher = more signal
[8] = test system: wheat germ agglutinin (Triticum aestivum), Alexa647-labelled; assay: Alexa647-WGA lectin binding to printed small molecules – biochemical, small-molecule microarray, 635/667 nm fluorescence, artefact control for SMM control-protein annotation, profiling panel (AID 1140); conditions: WGA-A647 binding, 635 nm fluorescence, higher = more signal;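 also: score merges 667 nm feature emission with signal to noise over triplicate slides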
[9] = target: Luciferin 4-monooxygenase (Photinus pyralis) (UniProt P08659); assay: inhibition of purified Photinus pyralis luciferase – biochemical, luminescence, purified enzyme, 2006 set, primary screen (AID 1141); conditions: purified firefly luciferase, SteadyGlo luminescence, 30 min; higher = more signal, called active from +8 up or from −8 down;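 also: cell-free assay with purified firefly luciferase at 100 ng per well in PBS; test concentration not given here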
Luciferin 4-monooxygenase (Photinus pyralis), sequence (P08659 whole entry, looked up): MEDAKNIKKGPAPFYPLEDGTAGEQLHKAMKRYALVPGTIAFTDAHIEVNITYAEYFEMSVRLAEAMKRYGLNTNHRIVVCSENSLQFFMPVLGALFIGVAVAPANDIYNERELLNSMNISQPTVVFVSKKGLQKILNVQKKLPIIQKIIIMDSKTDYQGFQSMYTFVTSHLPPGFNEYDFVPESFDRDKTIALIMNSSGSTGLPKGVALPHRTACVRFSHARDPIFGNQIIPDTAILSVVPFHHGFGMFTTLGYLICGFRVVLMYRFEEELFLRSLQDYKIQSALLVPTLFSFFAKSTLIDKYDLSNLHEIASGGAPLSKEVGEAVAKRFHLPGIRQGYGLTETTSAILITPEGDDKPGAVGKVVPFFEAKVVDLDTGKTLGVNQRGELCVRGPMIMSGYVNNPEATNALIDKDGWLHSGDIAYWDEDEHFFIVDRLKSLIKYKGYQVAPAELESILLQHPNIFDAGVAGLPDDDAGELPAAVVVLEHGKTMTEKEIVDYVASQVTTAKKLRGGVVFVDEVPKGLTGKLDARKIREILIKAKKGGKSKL

Row | SMILES | composite z-score [1] | composite z-score [2] | composite z-score [3] | composite z-score [4] | composite z-score [5] | composite z-score [6] | z-score [7] | composite z-score (Lefty1) | composite z-score [8] | z-score [9]
1 | O=C1C[C@@](C(=O)NC2CC2)(c2ccc([N+](=O)[O-])cc2)[C@@H](c2ccc(CO)cc2I)N1CC12CC3CC(CC(C3)C1)C2 | -0.317 | 1.18 | 0.32 | 0.751 | 1.07 | 0.718 | -0.558 | 1.15 | 0.793 | -0.318 (inactive)
2 | CSCC[C@@H]1NC(=O)CC=C[C@@H](C)COC(=O)[C@H](CCSC)NC(=O)CC=C[C@@H](C)COC1=O | -0.158 | -0.111 | -0.388 | 0.017 | 0.129 | 0.296 | 1.01 | 0.531 | -0.725 | -0.731 (inactive)
3 | COc1cccc([C@H]2N[C@H](C(=O)O)CC[C@@H]2C)c1 | 0.184 | 0.335 | 0.163 | 0.363 | 0.0807 | -0.0305 | -0.14 | 0.223 | -0.208 | -0.128 (inactive)
4 | COc1cc2c(cc1OC)CN(C(=O)[C@H]1[C@@H]3C(=O)O[C@@H](c4ccccc4)[C@@H](c4ccccc4)N3[C@@H](c3ccccc3OCCO)[C@]13C(=O)Nc1ccc(C#CC4(O)CCCCCC4)cc13)CC2 | 2.85 | 1.21 | -0.0047 | 0.922 | 1.37 | 1.27 | -0.627 | 0.971 | 1.08 | -1.02 (inactive)
5 | CN1C(=O)C2C=CC(C(O)c3ccc(N(C)C)cc3)N(Nc3ccc([N+](=O)[O-])cc3[N+](=O)[O-])C2C1=O (stereo not given) | 1.54 | 1.23 | 0.171 | 1.01 | 1.26 | -0.0151 | 0.469 | -0.375 | 1.24 | -1.2 (inactive)
6 | C=CCOC(=O)[C@@H]1[C@H]2C(=O)O[C@H](c3ccccc3)[C@H](c3ccccc3)N2[C@H](c2ccc(OCCOC(=O)[C@H]3C[C@H]4C(=O)N[C@@H](CCCCNC(C)=O)C(=O)N4[C@H]3c3ccc(O)cc3)cc2)[C@@]12C(=O)Nc1ccc(I)cc12 | 1.21 | 0.894 | -0.145 | 0.852 | 1.08 | 1.7 | -0.815 | 1.08 | 0.115 | -0.608 (inactive)
7 | C=CC(=O)O[C@@H](Cc1ccccc1)[C@H]1C2C=CCCC=C2CN1Cc1cccc(Cl)c1 (stereo not given in full) | -0.0091 | -2.16 | -0.426 | -0.327 | -0.14 | -0.344 | 1.77 | -0.697 | -0.346 | -1.52 (inactive)
8 | Cc1ccc(S[C@]2(C(=O)NC3CC3)CC(=O)N(Cc3cc(C(F)(F)F)cc(C(F)(F)F)c3)[C@@H]2c2ccc(CO)cc2)cc1 | 1.79 | 0.489 | 0.389 | 0.182 | 1.2 | 0.411 | 0.232 | 0.821 | 0.31 | 1.22 (inactive)
9 | C=CC[C@@]1(C(=O)NCC(O)CO)N=C(c2ccc(OCCCO)cc2)O[C@@H]1c1ccccc1CN=[N+]=[N-] (stereo not given in full) | 1.55 | 0.756 | 0.77 | 0.198 | 0.415 | -0.492 | 1.37 | -0.548 | 0.569 | -0.117 (inactive)
10 | Cc1ccc(S[C@]2(C(=O)NCCCN(C)C)CC(=O)N(Cc3ccccc3)[C@@H]2c2ccc(CO)cc2I)cc1 | 0.412 | -0.0835 | 0.152 | 0.233 | -0.143 | -1.33 | 3.68 | -0.892 | 0.876 | -0.0307 (inactive)
11 | CC(=O)NCCCC[C@@H]1NC(=O)[C@H]2C[C@@H](C(=O)NCCCCCCN(C)C)[C@@H](c3ccc(O)cc3)N2C1=O | 3.14 | 1.25 | 0.554 | 0.793 | 1.34 | 0.903 | -1.26 | 1.55 | 1.29 | 0.0866 (inactive)
12 | COCCOC(=O)N1C(=O)[C@@]2(c3cc(C#CC4(O)CCCCCC4)ccc31)[C@H](C(=O)N1CCCCCCC1)[C@H]1C(=O)O[C@H](c3ccccc3)[C@H](c3ccccc3)N1[C@@H]2c1ccc(O)cc1 | 1.25 | 1.22 | 0.646 | 0.72 | 1.48 | 0.536 | 0.208 | 1.08 | 1.38 | -1.27 (inactive)
13 | C=C(C(=O)CC[C@H](OC(=O)c1ccccc1-c1ccccc1C(=O)O)c1ccc(CO)o1)C(C)C | 2.61 | 0.0323 | 0.0321 | 0.531 | 1.27 | 1.46 | -0.528 | 1.04 | 0.0123 | -1.75 (inactive)
14 | CCC#CCN(Cc1ccccc1Br)[C@H](/C=C/c1ccccc1)[C@@H](O)Cc1ccccc1 | 0.017 | -0.518 | -0.0168 | -0.58 | -0.886 | -1.48 | -0.565 | -0.978 | -0.518 | -0.686 (inactive)
15 | CN1CCC(CCCO)=CC1C1CC1 (stereo not given) | 0.346 | -0.256 | -0.233 | -0.146 | 0.803 | 0.923 | 0.949 | 1.12 | -0.59 | -0.703 (inactive)
16 | COCCCNC(=O)[C@@H]1c2ccccc2C(=O)N(CC23CC4CC(CC(C4)C2)C3)[C@H]1c1ccc(CO)cc1 | -0.348 | 0.816 | 0.412 | -0.434 | 1.39 | 0.875 | -0.648 | 0.19 | 0.728 | 0.438 (inactive)
17 | O=C1c2ccccc2[C@](Cc2ccccc2I)(C(=O)O)[C@H](c2ccc(CO)cc2)N1C1CCCCC1 | 1.52 | 1.24 | 0.398 | 0.801 | 1.33 | 1.06 | -0.254 | 0.4 | 1.13 | -0.757 (inactive)
18 | CN(C)C(=O)[C@@]1(Cc2ccccc2N=[N+]=[N-])N=C(c2ccc(OCCCO)cc2)O[C@H]1c1ccccc1CN=[N+]=[N-] | 2.23 | 1.23 | 1.02 | 0.831 | 1.21 | 0.512 | 2.31 | 0.633 | 1.45 | -1.92 (inactive)
19 | COc1ccc([C@H]2C[C@H]3C(Br)=C[C@]2(OC)C(=O)[C@]32CO2)cc1 | 1.2 | 0.0022 | -0.458 | -0.278 | 0.276 | 1.2 | -1.02 | -0.1 | -0.06 | 0.909 (inactive)
20 | C=C(C)[C@@H]1CC=C(C(O)C2C=CC3C(=O)NC(=O)C3N2Nc2ccccn2)CC1 (stereo not given in full) | 2.31 | 1.15 | -0.167 | 1.02 | 1.58 | 1.92 | 0.781 | 1.75 | 0.842 | -0.332 (inactive)
21 | C#CCNC(/C=C/c1ccccc1)CO (stereo not given) | 0.638 | 0.355 | -0.0492 | 0.269 | 0.362 | 0.106 | -1.07 | 0.394 | -0.0687 | 0.835 (inactive)
22 | O=C1O[C@@H](c2ccccc2)[C@@H](c2ccccc2)N2[C@@H](c3ccc(O)cc3)[C@]3(C(=O)Nc4ccc(C#CC5(O)CCCCCC5)cc43)[C@@H](C(=O)Nc3nc4ccccc4s3)[C@H]12 | 1.87 | 1.22 | 0.706 | 0.886 | 1.37 | 1.21 | -0.901 | 1.53 | 1.26 | -1.4 (inactive)
23 | C=CCC(OC(C)=O)[C@@H]1[C@@H](N(Cc2cccc3ccccc23)C(=O)Cc2ccc(F)cc2)c2cc(OCCCO)ccc2N1C(=O)Cc1ccc2ccccc2c1 (stereo not given in full) | -0.404 | -0.329 | 0.317 | -0.175 | 0.0802 | -0.391 | 0.331 | -0.258 | 0.191 | 0.693 (inactive)
24 | Cc1ccc(S[C@]2(C(=O)NCCCN(C)C)CC(=O)N(C3CCCCC3)[C@@H]2c2ccc(CO)cc2I)cc1 | 0.731 | -0.171 | -0.471 | -1.32 | -0.351 | -0.29 | 3.41 | -0.695 | -1.54 | -1.38 (inactive)
25 | COCCOC(=O)N1C(=O)[C@@]2(c3cc(C#CCC(C(=O)OC)C(=O)OC)ccc31)[C@H](C(=O)N1CCN(c3ncccn3)CC1)[C@H]1C(=O)O[C@H](c3ccccc3)[C@H](c3ccccc3)N1[C@@H]2c1ccc(O)cc1 | 1.55 | 1.19 | 0.89 | 0.65 | 0.51 | 0.393 | 1.95 | 0.72 | 1.07 | -1 (inactive)
26 | COC(=O)[C@@]1(Cc2ccccc2N=[N+]=[N-])N=C(c2ccc(OCCCO)cc2)O[C@H]1c1ccccc1CN=[N+]=[N-] | 1.65 | 1.02 | 0.926 | 0.168 | 1.29 | 0.609 | 1.02 | -0.213 | 0.727 | -1.76 (inactive)
27 | CCOC(=O)C[C@H]1[C@H](OC(=O)c2cc3ccccc3oc2=O)[C@@H](NC(=O)C2CCCCC2)c2cc(OCCCO)ccc2N1C(=O)c1ccc2ccccc2n1 | 0.0957 | 0.791 | 2.65 | 0.443 | 1.13 | 0.324 | 0.539 | 0.522 | 0.755 | 0.777 (inactive)

Reference: PubChem BioAssay
